Laboratory results published in PubChem BioAssay.
The source made the active and inactive calls.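 The calls were made as follows, unless noted: active = inhibition at or above 50% at 10 µM; inactive = inhibition below 50%.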

What was measured:
[1] = inhibitors of TNFa-induced NFkB p65 translocation, primary screen, imaging, HUVEC, MLSMR starter and 10KST1 sets (AID 438;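 active = inhibition above 20% together with a positive visual image hit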;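 also: compound added about 3h40 before a 20 min TNFalpha stimulation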;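 as to inhibition: signal is the nuclear over cytoplasmic p65 intensity ratio per well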); settings: HUVEC TNFa-induced p65 nuclear translocation; cell count: measured here: nuclei count (cytotoxicity indicator), at 2.08 µM; inhibition: at 2 µM, stronger effect = higher value, 0% TNFa-plus-vehicle, 100% no-TNFa wells
[2] = reduction of polyQ htt aggregates in cells – imaging, exon1htt(103Q)mCFP cells, high-content imaging, primary screen (AID 483;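 active = visual image review flags a hit and inhibition of aggregation exceeds 20%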;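 also: compound exposure lasted 3 days before fixation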;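 as to nuclei count: percent of the per-plate median nuclei count of sample wells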); settings: exon1htt(103Q)mCFP cell line, aggregate imaging, at 2 µM; inhibition of aggregation: stronger effect = higher value; nuclei count: measured here: cell count, toxicity
[3] = endothelial E-selectin expression blockers – imaging, HUVEC, immunofluorescence, MLSMR starter and 10KST1 sets, primary screen (AID 487;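 active = visually confirmed hit in the image check and inhibition above 20%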;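 as to inhibition: signal is fraction of cell area covered by stained E-selectin grains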;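 as to nuclei count: 100% = median nuclei count of all wells on the same plate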); settings: HUVEC TNFalpha-induced E-selectin immunofluorescence imaging, at 2 µM; inhibition: stronger effect = higher value; nuclei count: measured here: cell number, toxicity
[4] = target: Voltage-gated potassium channel subunit beta-2 (Rattus norvegicus) (UniProt P62483); test: inhibitors of rat Kvbeta2 reductase activity – biochemical, NADPH fluorescence, primary screen (AID 622;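 active = fluorescence slope higher than the sample average by over 3 SD, cut at about -0.22 in these data, passing the limit was not always enough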;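 also: slope of raw intensity against log time taken from 70 to 1610 s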); settings: recombinant KvBeta, 4-cyanobenzaldehyde reduction, at 10 µM, stronger effect = higher value
Voltage-gated potassium channel subunit beta-2 (Rattus norvegicus), sequence (P62483 whole entry, looked up): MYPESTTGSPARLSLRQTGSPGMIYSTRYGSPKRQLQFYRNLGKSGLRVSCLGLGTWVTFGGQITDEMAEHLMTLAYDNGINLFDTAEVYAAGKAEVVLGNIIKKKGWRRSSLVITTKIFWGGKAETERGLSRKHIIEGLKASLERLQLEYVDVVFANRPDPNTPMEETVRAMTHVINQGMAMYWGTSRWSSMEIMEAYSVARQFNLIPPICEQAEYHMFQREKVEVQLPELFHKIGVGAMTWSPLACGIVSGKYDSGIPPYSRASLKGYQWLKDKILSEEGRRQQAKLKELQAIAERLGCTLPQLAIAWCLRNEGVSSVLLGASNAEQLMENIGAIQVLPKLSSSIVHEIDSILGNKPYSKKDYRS

[5] = target: Voltage-gated potassium channel subunit beta-2 (Rattus norvegicus) (UniProt P62483); test: enhancers of rat Kvbeta2 NADPH turnover – biochemical, NADPH fluorescence, primary screen (AID 623;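 active = NADPH fluorescence slope more negative than the mean of all samples by about 3 SD, 99.7% confidence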;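 also: fluorescence intensity change per second fitted from 20 to 320 s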); settings: Recombinant KvBeta, NADPH fluorescence decrease slope, 10 min; at 10 µM; stronger effect = lower value
[6] = target: Alpha-2C adrenergic receptor (Homo sapiens) (UniProt P18825); test: compounds altering alpha2C-coupled GIRK flux – cell-based, HEK293 alpha2C/GIRK1/2, thallium flux, primary screen (AID 624;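 active = fluorescence slope after compound addition differing from the mean of all screened samples at 99.7% confidence, in either direction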;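 also: slope of fluorescence ratio to pre-addition baseline per second over 15 to 24 s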); settings: thallium flux BTC fluorescence, at 10 µM, actives lie on both sides
Alpha-2C adrenergic receptor (Homo sapiens), sequence (P18825 whole entry, looked up): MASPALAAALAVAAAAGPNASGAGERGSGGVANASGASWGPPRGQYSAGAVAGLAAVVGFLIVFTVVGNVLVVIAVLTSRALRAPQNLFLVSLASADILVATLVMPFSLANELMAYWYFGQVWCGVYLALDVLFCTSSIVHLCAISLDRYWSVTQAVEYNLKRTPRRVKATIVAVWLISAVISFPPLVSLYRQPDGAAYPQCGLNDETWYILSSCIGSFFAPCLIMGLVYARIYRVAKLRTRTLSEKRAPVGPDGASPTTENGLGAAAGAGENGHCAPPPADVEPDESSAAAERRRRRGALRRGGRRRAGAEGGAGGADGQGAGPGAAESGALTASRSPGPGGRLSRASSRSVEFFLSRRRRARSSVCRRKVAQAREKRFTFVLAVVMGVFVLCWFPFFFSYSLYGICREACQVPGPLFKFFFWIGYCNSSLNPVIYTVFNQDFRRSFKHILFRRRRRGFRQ

[7] = blockers of RIG-like receptor reporter activation – cell-based, Sendai virus stimulus, luciferase, 10K MLSCN set, TLR/RLR signaling modifier project, primary screen (AID 602276); settings: HEK293 RL24 IRF3 luciferase reporter, at 10 µM, stronger effect = higher value;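 also: firefly luciferase from ISG56 promoter only with Renilla not read in this screen; 0% = Sendai virus plus DMSO and 100% = medium plus DMSO without virus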
[8] = TLR3 IRF3 reporter activation blockers – cell-based, poly I:C stimulus, luciferase, 10K MLSCN set, primary screen (AID 602277;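 active = inhibition of the reporter signal at or above 50%; inactive = inhibition below 50%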); settings: HEK293-TLR3 RL24 IRF3 luciferase reporter, at 10 µM, stronger effect = higher value

SMILES	cell count [1]	inhibition [1]	inhibition of aggregation [2]	nuclei count [2]	inhibition [3]	nuclei count [3]	fluorescence slope [4]	NADPH fluorescence slope [5]	slope [6]	inhibition [7]	inhibition [8]
COc1ccc(Cc2nnc(NC(=O)Cc3cccs3)s2)cc1	674	-27.6% (inactive)	8.6% (inactive)	105%	14.9% (inactive)	101%	-0.568 (inactive)	2.7e-05 (inactive)	0.0056 (inactive)	-11% (inactive)	100% (active)
N#Cc1ccc(-c2csc(NC(=O)C3CC3)n2)cc1	718	-9.6% (inactive)	33.4% (inactive)	93.9%	-25.2% (inactive)	116%	-0.502 (inactive)	-1.9e-05 (inactive)	0.00647 (inactive)	-27.3% (inactive)	-86% (inactive)
COc1cccc(Cn2c(-c3nonc3N)nc3ccccc32)c1	306	-4.8% (inactive)	-97% (inactive)	1.8%	-97% (inactive)	113%	-0.556 (inactive)	-8.2e-05 (inactive)	0.00614 (inactive)	7.76% (inactive)	57.2% (active)
CCOC(=O)c1ccc(N2C(=O)CC(NC3CCN(C(=O)c4ccc(F)cc4)CC3)C2=O)cc1 (centres undefined)	699	8.6% (inactive)	7.9% (inactive)	102%	-30.3% (inactive)	98.3%	-0.416 (inactive)	2.4e-05 (inactive)	0.00425 (inactive)	-1.5% (inactive)	-3.21% (inactive)
N#CC1=C(SCC(=O)NC2CCCCC2)NC(=O)CC1c1ccco1 (centres undefined)	709	-7.8% (inactive)	-1.4% (inactive)	62%	-10.6% (inactive)	102%	-0.525 (inactive)	-5.1e-05 (inactive)	0.00537 (inactive)	10.9% (inactive)	14% (inactive)
CCC1CCCN1Cn1cnc2c([nH]c3ccc(OC)cc32)c1=O (centres undefined)	602	-7.6% (inactive)	3.4% (inactive)	108%	-53.1% (inactive)	86.2%	-0.396 (inactive)	-1.1e-05 (inactive)	0.0053 (inactive)	11.1% (inactive)	26.1% (inactive)
C=CCn1c(SCC(=O)Nc2ccccc2OC)nnc1-c1ccco1	736	11% (inactive)	1.8% (inactive)	105%	0.9% (inactive)	120%	-0.494 (inactive)	-5.8e-05 (inactive)	0.00624 (inactive)	20.4% (inactive)	22.4% (inactive)
COC(=O)c1ccc2c(c1)nc(C)n2CCO	360	-4% (inactive)	-26% (inactive)	139%	-23.6% (inactive)	94.3%	-0.315 (inactive)	-2.9e-05 (inactive)	0.00466 (inactive)	5.24% (inactive)	12.5% (inactive)
c1cncc(-c2nnc3n2N=C(c2cccs2)CS3)c1	523	4.8% (inactive)	7.7% (inactive)	96.4%	-28.3% (inactive)	107%	-0.331 (inactive)	5.7e-06 (inactive)	0.00392 (inactive)	5.28% (inactive)	17.3% (inactive)
O=C1N=C(N2CCOCC2)CS1	309	3.4% (inactive)	-6.9% (inactive)	90.7%	36% (inactive)	95.1%	-0.519 (inactive)	-1.2e-05 (inactive)	0.00426 (inactive)	6.09% (inactive)	10.7% (inactive)
Cc1nn(CC(O)Cn2c3c(c4ccccc42)CCN(C)C3=O)c(C)c1Br (centres undefined)	363	-4.7% (inactive)	10.5% (inactive)	101%	45.5% (inactive)	75.2%	-0.427 (inactive)	-3e-05 (inactive)	0.00532 (inactive)	21.6% (inactive)	21.9% (inactive)
O=S1(=O)CC(N2CCOCC2)c2ccccc21 (centres undefined)	644	-0.2% (inactive)	8.1% (inactive)	95.1%	-26.3% (inactive)	112%	-0.52 (inactive)	-1.6e-05 (inactive)	0.00437 (inactive)	7.8% (inactive)	12.8% (inactive)
COc1cc(NC(=O)C2C3C=CC(C3)C2C(=O)O)c(OC)cc1Cl (centres undefined)	406	0.8% (inactive)	-31% (inactive)	98.6%	19.6% (inactive)	90%	-0.49 (inactive)	-6.5e-06 (inactive)	0.00705 (inactive)	-7.81% (inactive)	20.2% (inactive)
CCOC(=O)c1c(NC(=O)COC(=O)c2c(C)noc2C)sc2c1CCC2	231	7.8% (inactive)	29.9% (inactive)	103%	-101% (inactive)	109%	-0.472 (inactive)	-1.1e-05 (inactive)	0.0054 (inactive)	14.6% (inactive)	21.3% (inactive)
O=C(CCS(=O)(=O)c1cccc2nsnc12)NCc1ccccc1	718	3.1% (inactive)	-14.8% (inactive)	93.6%	-24.5% (inactive)	114%	-0.567 (inactive)	3.6e-05 (inactive)	0.00505 (inactive)	-2.94% (inactive)	5.74% (inactive)
O=C(NC1CCCCC1)c1ccc(S(=O)(=O)N2CCCCC2)cc1	392	2.1% (inactive)	5.8% (inactive)	96.4%	-49.2% (inactive)	119%	-0.588 (inactive)	1.4e-05 (inactive)	0.00499 (inactive)	-18.3% (inactive)	-7.9% (inactive)
CCOC(=O)C1CCN(c2c(Nc3ccc4c(c3)OCCO4)c(=O)c2=O)CC1	789	4.6% (inactive)	0.6% (inactive)	106%	-129% (inactive)	125%	-0.622 (inactive)	2.4e-05 (inactive)	0.0056 (inactive)	44% (inactive)	27.5% (inactive)
COc1cccc(C(c2nnnn2CCc2ccccc2)N2CCN(c3ccccc3)CC2)c1OC (centres undefined)	605	-23.5% (inactive)	-19.6% (inactive)	94.9%	48.8% (inactive)	91.6%	-0.516 (inactive)	-3e-06 (inactive)	0.00514 (inactive)	18.8% (inactive)	10.1% (inactive)
COc1ccc(C)cc1S(=O)(=O)Nc1cccnc1	283	0.4% (inactive)	13.9% (inactive)	78.8%	-61.4% (inactive)	90%	-0.475 (inactive)	-3.8e-05 (inactive)	0.00515 (inactive)	25.8% (inactive)	25.5% (inactive)
